# Assay results: the supplement of paper PMC8728848
# Shown is part of a subset that was picked to be rich in the strongest signals.
# Columns and labels:
# Assay in all cases: glycan array binding signal (z-score within array); higher = stronger binding
# Conditions in all cases: glycan notation: IUPAC condensed, linker removed
# [1] = biological target: Fuc(a1-2)Gal(b1-3)GlcNAc(b1-2)Man(a1-3)[Fuc(a1-2)Gal(b1-3)GlcNAc(b1-2)Man(a1-6)]Man(b1-4)GlcNAc(b1-4)GlcNAc
# In short: (§1)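 Glycan array data came from 3228 arrays in the Consortium for Functional Glycomics database, and only arrays with an available protein sequence were kept. Glycan names were put into IUPAC-condensed notation, and columns mapping to the same glycan were averaged. The binding signal is a within-array Z-score, averaged across arrays of one protein sequence run at different concentrations or buffers and across linkers. A negative Z-score can be read as non-binding.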
# [2] = biological target: Fuc(a1-2)Gal(b1-4)Fuc(a1-3)]GlcNAc(b1-2)Man(a1-3)[Fuc(a1-2)Gal(b1-4)[Fuc(a1-3)]GlcNAc(b1-2)Man(a1-6)]Man(b1-4)GlcNAc(b1-4)GlcNAc
# In short: as §1
# [3] = biological target: Fuc(a1-2)Gal(b1-4)GlcNAc
# In short: as §1
# [4] = biological target: Fuc(a1-2)Gal(b1-4)GlcNAc(b1-2)Man(a1-3)[Fuc(a1-2)Gal(b1-4)GlcNAc(b1-2)Man(a1-6)]Man(b1-4)GlcNAc(b1-4)[Fuc(a1-6)]GlcNAc
# In short: as §1
# [5] = biological target: Fuc(a1-2)Gal(b1-4)GlcNAc(b1-3)Gal(b1-4)GlcNAc(b1-2)Man(a1-3)[Fuc(a1-2)Gal(b1-4)GlcNAc(b1-3)Gal(b1-4)GlcNAc(b1-2)Man(a1-6)]Man(b1-4)GlcNAc(b1-4)GlcNAc
# In short: as §1
# [6] = biological target: Fuc(a1-2)[Gal(a1-3)]Gal(b1-3)GlcNAc(b1-2)Man(a1-3)[Fuc(a1-2)[Gal(a1-3)]Gal(b1-3)GlcNAc(b1-2)Man(a1-6)]Man(b1-4)GlcNAc(b1-4)GlcNAc
# In short: as §1
# [7] = biological target: Fuc(a1-2)[Gal(a1-3)]Gal(b1-3)GlcNAc(b1-6)GalNAc
# In short: as §1
# [8] = biological target: Fuc(a1-2)[Gal(a1-3)]Gal(b1-4)Glc
# In short: as §1
# [9] = biological target: Fuc(a1-2)[GalNAc(a1-3)]Gal(b1-4)GlcNAc(b1-2)Man(a1-3)[Fuc(a1-2)[GalNAc(a1-3)]Gal(b1-4)GlcNAc(b1-2)Man(a1-6)]Man(b1-4)GlcNAc(b1-4)[Fuc(a1-6)]GlcNAc
# In short: as §1
# [10] = biological target: Fuc(a1-2)[GalNAc(a1-3)]Gal(b1-4)GlcNAc(b1-3)GalNAc
# In short: as §1
# [11] = biological target: Fuc(a1-2)[GalNAc(b1-3)]Gal
# In short: as §1
# [12] = biological target: Fuc(a1-3)[Gal(b1-4)]GlcNAc(b1-2)Man(a1-3)[Fuc(a1-3)[Gal(b1-4)]GlcNAc(b1-2)Man(a1-6)]Man(b1-4)GlcNAc(b1-4)[Fuc(a1-6)]GlcNAc
# In short: as §1
# [13] = biological target: Fuc(a1-3)[Gal3S(b1-4)]Glc
# In short: as §1
# [14] = biological target: Gal(a1-3)Gal(b1-3)GlcNAc(b1-2)Man(a1-3)[Gal(a1-3)Gal(b1-3)GlcNAc(b1-2)Man(a1-6)]Man(b1-4)GlcNAc(b1-4)GlcNAc
# In short: as §1
# [15] = biological target: Gal(a1-4)Gal(b1-3)GlcNAc(b1-2)Man(a1-3)[Gal(a1-4)Gal(b1-3)GlcNAc(b1-2)Man(a1-6)]Man(b1-4)GlcNAc(b1-4)GlcNAc
# In short: as §1
# [16] = biological target: Gal(b1-3)GalNAc(a1-3)[Fuc(a1-2)]Gal(b1-4)GlcNAc
# In short: as §1
# [17] = biological target: Gal(b1-3)GlcNAc(b1-3)Gal(b1-4)GlcNAc(b1-2)Man(a1-3)[Gal(b1-3)GlcNAc(b1-3)Gal(b1-4)GlcNAc(b1-2)Man(a1-6)]Man(b1-4)GlcNAc(b1-4)GlcNAc
# In short: as §1
# [18] = biological target: Gal(b1-3)GlcNAc(b1-3)Gal(b1-4)GlcNAc(b1-6)[Gal(b1-3)GlcNAc(b1-3)]Gal(b1-4)Glc
# In short: as §1
# [19] = biological target: Gal(b1-3)GlcNAc(b1-6)GalNAc
# In short: as §1
# [20] = biological target: Gal(b1-3)[Fuc(a1-4)]GlcNAc
# In short: as §1
# [21] = biological target: Gal(b1-4)Glc6S
# In short: as §1
# [22] = biological target: Gal(b1-4)GlcNAc(b1-2)Man(a1-3)Man(b1-4)GlcNAc(b1-4)GlcNAc
# In short: as §1
binder,measurement,setting,value
"InvD YPIII (Yersinia pseudotuberculosis), B1JSC0 (protein) MIKYFSFFKKPEPIVGILPNRQSHHILPTHIRRVAWGTLLLQLFIPLSVSFSPAIAAMKASKADTMVSYSSTEPYVLGSGETVAMVAKKYGITVDELKKINIYRTFSRPFTALTTGDEIDIPRKASPFSVDNNKDNRLSVENTLAGHAVAGATALSNGDVAKSGERMVRSAASNEFNNSAQQWLSQFGTARVQLNINDDFHLDGSAADVLIPLYDNEKSILFTQLGARNKDSRNTVNMGAGVRTFQGNWMYGANTFFDNDLTGKNRRIGVGAEAWTDYLKLSANNYFGITDWHQSRDFIDYNERPANGYDLRAEAYLPSYPQLGGKAMYEKYRGDDVALFGKDNRQKNPHAITAGVNYTPIPLVTIGAEHRAGKGGQNDSNINFQLNYRLGETWQSHIDPSAVAASRTLAGSRYDLVERNNHIVLDYQKQNLVRLSLPDSLAGDPFSQLSVTAQVTATHGLERIDWQSAELMAAGGVLKQTSKNGLEITLPEYQMNRTGGNSYILNAIAYDTQGNASSQASMLITVNAQKINIANSTLVAVPINIEANNSDTSVVTLTLKDDNNIPVTGQDVTFLSPLGTLSAMTDSGNGVYTATLTAGTVSGTTAVSSNINGSALDMTPATVTLNGNSGELSITHSMLVAAPVNIEANGSDTSVVTLTLRDSNNNPVTGQTVTFAGTLGTLGAVTEGSSGVYTATLTAGIMVGTSSITASVNSTALGVTPATVTLNGDSGNLSTTNSTLVAAPVNIEANSSDTSVVTLTLRDNNNNPVTGQTVVFTSTLGTLGNVTEQASGVYTATLTAGTVSGVASLSVSVGGNALGVTPATVTLNGDSGNLSTTNSTLVAAPVNIEANSSDTSVVTLTLRDNNNNPVTGQTVNFAGTLGTLGTVSEGSSGVYTTTLTAGTVAGVASLSVNVGGNALGVTPATVTLNGNSGNLSATNSTLVAAPVNIEANSSDTSVVTLTLRDNNNNPVTGQTVAFTSTLGTLGNVTEQASGVYTATLTAGTVSGVASLSVSVNSNALGVTPATVTLNGDSGNLSTTNSTLVAAPVNIEANSSDTSVVTLTLRDNNNNPVTGQTVAFTSTLGTLGNVTEQASGLYTATLTAGTVSGVASLSVNVGGNALGVTPATVTLNGDSGNLSATNSTLVAAPVNIEANSSDTSVVTLTLRDNNNNPVTGQTVAFTSTLGTLGNVTEQASGLYTATLTAGTVSGVASLSVNVGGTALGVTPATVTLNGDSGNLSTTNSTLVAAPVNIEANSSDTSVVTLTLRDNNNNPVTGQTVAFTSTLGTLGNVTEQASGLYTATLTAGTVSGVASLSVSVNSTALGVTPATVTLNGDSGNLSTTNSTLVAAPVNIEANSSDTSVVTLTLRDNNNNPVTGQTVAFTSTLGTLGNVTEQASGVYTATLTAGTVAGVASLSVNVGGNALGVTPATVTLNGDSGNLSTTNSTLVAAPVNIEANSSDTSVVTLTLRDNNNNPVTGQTVAFTSTLGTLGNVTEQASGVYTATLTAGTVSGVASLSVSVGSSALGVTPATVTLNGDSGNLSTTNSTLVAAPVNIEANNSDTSVVTLTLRDNNNNPVTGQTVAFTSTLGTLGNVTEQASGVYTATLTAGTVSGVASLSVSVNSNALGVTPATVTLNGDSGNLSTTNSTLVAAPVNIEANSSDTSVVTLTLRDNNNNPVTGQTVVFTSTLGTLGNVTEQASGLYTATLTAGTVSGVASLSVSVGGNALGVTGNITLAPGALDAARSILAVNKPSINADDRIGSTITFTAQDAQGNAITGLDIAFMTDLENSQIMTLVDHNDGTYTANINGTQTGIANIAVQSSGATIAGLAATMVTITPGAWNTTQATPVMTVALPITTCQSSSGVYKRYYIGIVTHELYDNYGNEISGILTYNLGAGRYTTVTSQNSSVSGSNGLTRRSNSPVSHFILTSDAYTSQAACYAERIANVNVTITVTAITDDFKTSAVNKVFILGTGSN",glycan array binding signal (z-score),[1],0.001
same,glycan array binding signal (z-score),[2],1.36
same,glycan array binding signal (z-score),[3],-0.154
same,glycan array binding signal (z-score),[4],0.037
same,glycan array binding signal (z-score),[5],-0.232
same,glycan array binding signal (z-score),[6],-0.164
same,glycan array binding signal (z-score),[7],0.218
same,glycan array binding signal (z-score),[8],-0.359
same,glycan array binding signal (z-score),[9],0.113
same,glycan array binding signal (z-score),[10],-0.306
same,glycan array binding signal (z-score),[11],0.063
same,glycan array binding signal (z-score),[12],-0.147
same,glycan array binding signal (z-score),[13],-0.259
same,glycan array binding signal (z-score),[14],0.213
same,glycan array binding signal (z-score),[15],0.015
same,glycan array binding signal (z-score),[16],-0.102
same,glycan array binding signal (z-score),[17],-0.358
same,glycan array binding signal (z-score),[18],-0.192
same,glycan array binding signal (z-score),[19],-0.16
same,glycan array binding signal (z-score),[20],-0.119
same,glycan array binding signal (z-score),[21],-0.213
same,glycan array binding signal (z-score),[22],-0.355
